Drawing on PubChem BioAssay (NCI), this text covers growth inhibition for 17 molecules.

Molecules are shown by their SMILES. About 79,000 compounds went through this panel and 15% of them were active in at least one assay; those are over-represented in the sample as a whole. A number with no mark means an inactive call. The source made the active and inactive calls. Rule as the data show it: active = growth inhibition above about 70%; inactive = the rest.

The experiment in a line: NCI Yeast Anticancer Drug Screen. Data for the mec2-1 strain (AID 157). Conditions: S. cerevisiae mec2-1 strain, at 50.0 µM, stronger effect = higher value. The procedure, abridged:
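Using mec2-1 yeast: add compound, measure growth, express inhibition versus vehicle-treated cultures.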
As for `CCC(c1ccccc1)N1C(=O)c2ccccc2S1(=O)=O` (configuration not stated), the growth inhibition was 14.3%.

Turning to `Cc1ccc2cc3ccccc3c(-c3ccccc3)c2c1`, the growth inhibition is 12.9%.

Turning to `CC(=O)Oc1ccc(C)cc1C(C)(C)C`, the growth inhibition is 54.8%.

As to `CCCCCCCCCCC[N+](C)(C)CCCCCC[N+](C)(C)CCCCCCCCCCC`, the growth inhibition was 91% (active).

In the case of `CCN(CC)CCCNc1nc(NCCCN(CC)CC)c2nc(-c3ccccc3)c(-c3ccccc3)nc2n1`, the growth inhibition was 61.4%.

Regarding `O=[N+]([O-])c1cnc(Sc2cncc[n+]2[O-])s1`, the growth inhibition was 99.4% (active).

In the case of `O=c1[nH]c(=O)c2cc([N+](=O)[O-])cc([N+](=O)[O-])c2[nH]1`, the growth inhibition is 73.7% (active).

With `O=C(NC(=O)C(F)(F)F)Nc1ccc(Cl)cc1`, the growth inhibition was -1.15%.

Turning to `O=[N+]([O-])c1ccc(S)c(Cl)c1`, the growth inhibition is 87.7% (active).

As to `CS(=O)(=O)n1c(C(O)c2ccccc2)nc2ccccc21` (configuration not stated), the growth inhibition is 17.8%.

Regarding `O=C(NCc1ccccc1)C1C(=O)N(Cc2ccccc2)C(=O)/C1=N/O` (configuration not stated), the growth inhibition was 16.8%.

On to `C[n+]1c(/C=C/c2ccccc2Cl)sc2ccccc21`, for which the growth inhibition is 94.2% (active).

Turning to `CC(=O)c1ccc(Cl)c(N=Cc2cc(Br)ccc2O)c1`, the growth inhibition is 70.4% (active).

As to `O=C(c1ccc(Cl)cc1)c1ccc([N+](=O)[O-])cc1`, the growth inhibition was -16.4%.

In the case of `Nc1ccc2c(c1)[nH]c(=O)c1cc(Cl)c(Cl)cc12`, the growth inhibition is 40.4%.

For `COc1ccc(C2CC(c3c(O)ccc4ccccc34)=NN2)cc1OC` (configuration not stated), the growth inhibition is 91.8% (active).

With `CC[N+]1(C)CCC(O)(c2ccc(Cl)c(Cl)c2)C(C(=O)c2ccc(Cl)c(Cl)c2)C1` (configuration not stated), the growth inhibition was 99.6% (active).
